This excerpt belongs to a sample that is enriched for hits.
Tgondii IFNg: T. gondii growth inhibition with IFN-gamma, primary screen, cell-based; hit rate 3.8% among 69,000; Toxoplasma gondii growth in IFN-gamma-treated host cells; stronger effect = lower value; activity change, negative = inhibition, % (no concentration beside the values); in the data active means activity change below about -70%, passing the limit was not always enough;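 further: host cells are HeLa cells infected with Toxoplasma gondii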
* hit, by the source's call; i = inactive; ! = not confirmed by another sample.

SMILES	Tgondii IFNg
COc1cc(CNc2ccc3[nH]c(=O)[nH]c3c2)ccc1OCc1ccccc1	162.5
CC(C(=O)NCc1cccnc1-n1ccnc1)n1cnc2ccccc21 (centres undefined)	-10.6
CCn1ncnc1CN1CCC(c2n[nH]c(=O)n2Cc2ccccc2)CC1	22.5
CC1CN(Cc2c3cccn(CC(=O)N(C)C)c-3nc2C(F)(F)F)CC(C)O1 (centres undefined)	-34.4
Cc1c(-c2ccccc2)n(CC(O)CN)c2ccccc12 (centres undefined)	-47.9
CCCCc1ncc(-c2c(-c3ccccc3)ncn2C2CCNC2)[nH]1 (centres undefined)	2.9
COc1c(C)c2c(c(O)c1C/C=C(\C)CCC(=O)OCCN1CCOCC1)C(=O)OC2	-76.1*
Cc1nn2c(C3CCCN(C(=O)OC(C)(C)C)C3)ccnc2c1-c1cccs1 (centres undefined)	-77.0*
CN(C)C(=O)COCC1CN(CC2CCOCC2)Cc2ncn(C)c21 (centres undefined)	-8.6
Cc1ccc(CN2C[C@@H]3C[C@H](C(=O)Nc4ccccc4)[C@@H](C2)O3)cc1	-51.8
CCOc1cccc(C2c3[nH]c4ccccc4c3CCN2C(=O)c2cc3ccccc3[nH]2)c1 (centres undefined)	i
CCCCNC(=O)N1CCc2nc(N3CCOCC3)nc(NC3CC3)c2C1	-15.1
CC(C)n1nc(-c2cc3cc(O)ccc3[nH]2)c2c(N)ncnc21	-64.5
Cc1c(C(=O)Nc2ccc(N3CCC(N4CCOCC4)CC3)c(C#N)c2)cnn1-c1ccc(Cl)cc1	-83.9*
O=C(COC(=O)CN1C(=O)C(=O)c2ccccc21)Nc1nc2c(s1)CCCC2	-9.6
c1cnc2c(c1)ccc1cccnc12	-96.2*
COc1cc(Br)c(-c2cc3ccccc3oc2=O)cc1OC	-86.3*
CC(=O)[C@@]1(O)CC[C@H]2[C@@H]3C[C@H](C)C4=CC(=O)CC[C@]4(C)[C@H]3CC[C@@]21C	4.8
CCc1ccccc1NC(=O)CCNc1ncnc2c1CCNC2	-2.7
COc1cccc(NC(=O)Nc2ccc3c(c2)C(=O)N(C)C[C@H](OC)[C@H](C)CN[C@H](C)CO3)c1	73.4
COc1cc2c(Oc3ccc4[nH]c(C)cc4c3F)ncnc2cc1OCCCN1CCCC1	-59.4
COc1cccc(-c2nc3c(s2)CN(S(=O)(=O)c2ccc(C)c(C)c2)CC3)c1	-104.0*
COc1ccc(C(=O)Nc2ccc(-c3nc(Cn4nc(C)cc4C)c(C)o3)cc2)cc1F	113.9
COc1cc2c(c(OC)c1OC)C(=O)CC2	73.5
COc1ccc(-n2cccn2)c(CN2CCCCC2c2ccccn2)c1 (centres undefined)	-85.2*
SMILES	Tgondii IFNg
CCCN1C(=O)CCc2cc(NS(=O)(=O)c3cccs3)ccc21	5.5
Cc1noc(C)c1CC(=O)Nc1nnc(CCOc2ccc(Cl)cc2)s1	12.0
Cc1ccc(NC(=O)CC(=O)N(C)CCc2noc(C(C)C)n2)cc1	6.6
COc1ccc(S(=O)(=O)N(C)C[C@@H]2OCCCC[C@@H](C)Oc3ccc(NC(=O)Cc4ccccc4)cc3C(=O)N([C@@H](C)CO)C[C@H]2C)cc1	-6.7
CC(C)N(Cc1ccccc1)S(=O)(=O)c1cccs1	-14.6
COc1ccc2[nH]c(=O)c(CNc3c(C)cc[nH]c3=O)cc2c1	139.3
Cc1ccc(-c2cc(-c3ccccc3)nc3sc4c(c23)CCCC4)cc1	32.7
Cc1ccc(CNC(=O)Cn2ncc3c(N4CCN(c5ccccc5)CC4)ncnc32)cc1	-15.4
CCC1CC(C(F)(F)F)n2nc(C3CCCN3S(=O)(=O)c3ccc(F)cc3)cc2N1 (centres undefined)	147.8
O=C1CCc2cc(S(=O)(=O)N3CCc4ccccc43)cc3c2N1CCC3	0.6
COc1ccc(CN2C[C@@H]3CCN(C(=O)c4ccn[nH]4)CC[C@H]3S2(=O)=O)cc1	-1.8
C[C@@H]1CN([C@@H](C)CO)C(=O)c2c(c3ccccc3n2C)-c2ccccc2CO[C@@H]1CN(C)C	-18.1
Cc1cnn(Cc2nc(-c3ccc(NC(=O)c4cccc(F)c4)cc3)oc2C)c1	-75.2*
Cc1ccc(C(=O)N2CCc3c([nH]c4ccccc34)C2c2ccc(F)cc2)cc1 (centres undefined)	-18.6
CC1C(c2ccccc2)N(C)C(c2ccccc2)CC1(O)Cc1ccccc1 (centres undefined)	-84.5*
COc1cccc(C(=O)N2CCC(C(=O)NCCc3csc(C)n3)CC2)c1	-0.9
Cc1ccc(S(=O)(=O)Nc2ccc3c(c2)C(=O)N([C@@H](C)CO)C[C@H](C)[C@H](CN(C)S(=O)(=O)c2cccs2)OCCCC[C@@H](C)O3)cc1	-99.4*
C[C@H](CO)N1C[C@H](C)[C@H](CN(C)Cc2ccncc2)OCCCC[C@H](C)Oc2ccc(NS(=O)(=O)c3ccc(Cl)cc3)cc2C1=O	-54.9
COc1cc(/C=C/c2ccc(OC)cc2OC)cc(OC)c1	-76.5*!
Cc1ccc(Nc2nc(C(=O)Nc3ccc(F)cc3C)nc3ccccc23)cc1	59.4
CCOC(=O)c1nc(NCCN2CCCc3ccccc32)c2ccccc2n1	274.9
N[C@@H](Cc1c[nH]c2ccccc12)C(=O)N1CCC2(CC1)CC(CC(=O)O)c1ccccc1O2 (some centres undefined)	-31.3
Cc1cc(NCCNC(=O)CN2C(=O)NC3(CCC(C)CC3)C2=O)c2ccccc2n1 (centres undefined)	-2.4
Cc1nc(-c2ccccc2)nc2c1CCN(c1cnccn1)CC2	65.9
O=C(NCc1cccc(Cl)c1)c1c(O)c2cccnc2n(-c2ccc(F)cc2)c1=O	127.5
SMILES	Tgondii IFNg
COc1cccc(-c2ccc(C(N)=O)cc2)c1OC	-59.4
N#Cc1cccc(-c2ccc(C3[C@@H]4CN(C(=O)Nc5ccc(C(F)(F)F)cc5)C[C@H]3N4)cc2)c1 (some centres undefined)	-73.3*!
C[C@@H]1CN([C@H](C)CO)C(=O)c2cc(NC(=O)Nc3ccc(C(F)(F)F)cc3)ccc2O[C@@H](C)CCCCO[C@H]1CN(C)S(=O)(=O)c1ccc(Cl)cc1	10.9
O=C(NCC(c1cccnc1)c1c[nH]c2ccccc12)Nc1ccccc1C(F)(F)F (centres undefined)	113.9
CC(C)N(C)[C@@H]1c2ccccc2[C@H]2CN(C(=O)N(C)C)C[C@H]21	-1.0
OC(CNC1Cc2ccccc2C1)COc1ccc(F)cc1 (centres undefined)	-39.7
Cc1ccc(-c2cn[nH]c2C2CCCN(C(=O)c3c[nH]c(=O)cn3)C2)cc1 (centres undefined)	-20.2
COc1ccc(OC)c(CNC(=O)c2nc(Nc3ccc(C)cc3)c3ccccc3n2)c1	-41.2
COc1cccc(-c2nc(Cn3nnc(C(=O)Nc4ccccc4C)c3C)c(C)o2)c1OC	49.5
